# Experimental data from PubChem BioAssay (Tox21).
# Unmarked numbers belong to inactive results. Records with an inconclusive call do not appear. A call without a number means that no potency is given here. Activity calls are given as the source filed them. Unless noted, calls follow the shape of the dose curve; as a rule, active = well fitted curve in the direction sought with a large enough effect in the repeat runs; inconclusive = weak or mixed curves; inactive = no such curve, though single readings can be large; an effect the other way counts as inactive or inconclusive.
# Legend:
# [1] = qHTS assay to identify small molecule agonists of the androgen receptor (AR) signaling pathway in the presence of an antagonist - cell viability counter screen (AID 1259379); also: nearly all actives have a fitted effect of over 25% in size; also: potency is read from the fitted curve at half-maximal effect;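 as to activity change, negative = cytotoxicity: MDA-kb2 human breast cancer cells carrying an MMTV luciferase reporter; series mostly up to about 92 µM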
# In short: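 Cells: MDA-kb2 (MMTV-luc, AR and GR elements), 3,000/well, 5 hr settle. Added: nilutamide 3.0uM final, then compounds (15 conc.). Incubation: 16 hr, 37C, no CO2. Read-out: CellTiter-Fluor, 1 hr, fluorescence.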
# [2] = qHTS assay to identify small molecule agonists of the estrogen receptor beta (ER-beta) signaling pathway - cell viability counter screen (AID 1259380); also: nearly all actives have a fitted effect of over 30% in size
# In short: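 HEK293T ER-beta-UAS-bla; 2% CS-FBS; 6 hr pre-plate, 16 hr cpd at 37C/5% CO2; LiveBLAzer read first, then CellTiter-Glo 30 min RT, luminescence.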
# [3] = qHTS assay to identify small molecule antagonists of the estrogen receptor beta (ER-beta) signaling pathway - cell viability counter screen (AID 1259382);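 also: HEK293T cells carrying ER-beta-UAS-bla reporter stimulated with estradiol; series mostly up to about 92 µM; nearly all actives have a fitted effect of over 55% in size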
# In short: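 Cells: ER-beta-UAS-bla HEK293T, 2,000/well, 2% CS-FBS, 6 hr settle. Cpd + E2 (1nM final), 16 hr, 37C/5% CO2. Bla FRET substrate 2 hr RT, then CellTiter-Glo 30 min RT, luminescence.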
# [4] = qHTS assay to identify small molecule agonists of the estrogen receptor alpha (ER-alpha) signaling pathway in the presence of an antagonist - cell viability counter screen (AID 1259386);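 also: cells exposed to compounds for 22 h at 37 °C before the viability read; nearly all actives have a fitted effect of over 30% in size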; also: potency is read from the fitted curve at half-maximal effect; as to activity change, negative = cytotoxicity: series mostly up to about 92 µM
# In short: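 VM7Luc4E2, stripped-serum pre-culture 5 d; 24hr plating; +ICI-182,780 10.0nM final; cpds 15 conc, 22hr, 37C/5% CO2; CellTiter-Fluor added at 21hr, fluorescence 1hr later.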
# [5] = target: Progesterone receptor (Homo sapiens) (UniProt P06401); assay: qHTS assay to identify small molecule agonists of the progesterone receptor (PR) signaling pathway (AID 1346784; calls by dose curve; also: nearly all actives have a fitted effect of over 30% in size; also: potency is read from the fitted curve at half-maximal effect)
# In short: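 Agonist qHTS: compounds pinned onto 3,000 PR-UAS-bla HEK 293T cells per well in charcoal-stripped serum medium, 16hr at 37C, then beta-lactamase activity measured by LiveBLAzer FRET fluorescence after 2 hours at room temperature.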
# [6] = qHTS assay to identify small molecule agonists or antagonists of the thyroid stimulating hormone receptor (TSHR) signaling pathway - wild type cell line counter screen (AID 1259384; calls by dose curve)
# In short: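 Wild-type HEK293 cells were plated 18 h at 37 C/5% CO2, pin-dosed with compound plus Ro20-1724 medium, held 30 min at room temperature, then given cAMP-d2 and anti-cAMP-cryptate; fluorescence was read after 1 h. Fifteen concentrations, triplicate.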
# [7] = target: Thyrotropin receptor (Homo sapiens) (UniProt P16473); assay: qHTS assay to identify small molecule antagonists of the thyroid stimulating hormone receptor (TSHR) signaling pathway (AID 1259385; calls by dose curve; also: nearly all actives have a fitted effect of over 20% in size)
# In short: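 TSHR-HEK293 cells were plated and held 18 h at 37C/5% CO2, then given compound plus Ro20-1724 and stimulated with TSH at 1.5 ng/mL final. After 30 min at room temperature, cAMP was detected with cAMP-d2/anti-cAMP-cryptate (1 h) by fluorescence.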
# [8] = target: Estrogen receptor (Homo sapiens) (UniProt P03372); assay: qHTS assay to identify small molecule agonists of the estrogen receptor alpha (ER-alpha) signaling pathway in the presence of an antagonist (AID 1259383; calls by dose curve; also: top concentration of the series differs between compounds; nearly all actives have a fitted effect of over 15% in size)
# In short: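 VM7Luc4E2, endog. ER-alpha + 4×ERE-luc; charcoal-stripped FBS, phenol red-free, 5 d; 24hr plating; +10.0nM ICI-182,780 (final); cpds 15 conc, 22hr, 37C/5% CO2; ONE-Glo luminescence.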
# Thyrotropin receptor (Homo sapiens), sequence (P16473 whole entry, looked up): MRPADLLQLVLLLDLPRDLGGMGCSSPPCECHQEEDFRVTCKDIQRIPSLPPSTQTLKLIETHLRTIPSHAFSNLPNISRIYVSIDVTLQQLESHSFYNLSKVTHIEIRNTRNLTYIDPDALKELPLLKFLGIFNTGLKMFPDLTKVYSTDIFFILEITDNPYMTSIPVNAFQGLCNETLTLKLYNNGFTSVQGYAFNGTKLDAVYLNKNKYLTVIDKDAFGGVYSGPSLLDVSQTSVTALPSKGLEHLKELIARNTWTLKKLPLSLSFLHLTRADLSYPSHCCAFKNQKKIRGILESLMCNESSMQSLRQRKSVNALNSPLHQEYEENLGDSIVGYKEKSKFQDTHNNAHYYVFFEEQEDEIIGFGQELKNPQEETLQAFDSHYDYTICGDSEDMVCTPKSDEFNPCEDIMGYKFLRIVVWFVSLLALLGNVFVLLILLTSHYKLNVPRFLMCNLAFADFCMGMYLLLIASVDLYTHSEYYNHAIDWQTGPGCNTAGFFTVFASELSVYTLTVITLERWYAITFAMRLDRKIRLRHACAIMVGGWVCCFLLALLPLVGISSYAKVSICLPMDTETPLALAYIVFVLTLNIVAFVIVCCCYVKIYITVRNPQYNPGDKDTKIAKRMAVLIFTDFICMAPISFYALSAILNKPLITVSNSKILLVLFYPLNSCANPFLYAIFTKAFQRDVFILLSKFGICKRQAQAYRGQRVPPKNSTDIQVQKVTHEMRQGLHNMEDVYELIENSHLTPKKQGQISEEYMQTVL
# Progesterone receptor (Homo sapiens), sequence (P06401 whole entry, looked up): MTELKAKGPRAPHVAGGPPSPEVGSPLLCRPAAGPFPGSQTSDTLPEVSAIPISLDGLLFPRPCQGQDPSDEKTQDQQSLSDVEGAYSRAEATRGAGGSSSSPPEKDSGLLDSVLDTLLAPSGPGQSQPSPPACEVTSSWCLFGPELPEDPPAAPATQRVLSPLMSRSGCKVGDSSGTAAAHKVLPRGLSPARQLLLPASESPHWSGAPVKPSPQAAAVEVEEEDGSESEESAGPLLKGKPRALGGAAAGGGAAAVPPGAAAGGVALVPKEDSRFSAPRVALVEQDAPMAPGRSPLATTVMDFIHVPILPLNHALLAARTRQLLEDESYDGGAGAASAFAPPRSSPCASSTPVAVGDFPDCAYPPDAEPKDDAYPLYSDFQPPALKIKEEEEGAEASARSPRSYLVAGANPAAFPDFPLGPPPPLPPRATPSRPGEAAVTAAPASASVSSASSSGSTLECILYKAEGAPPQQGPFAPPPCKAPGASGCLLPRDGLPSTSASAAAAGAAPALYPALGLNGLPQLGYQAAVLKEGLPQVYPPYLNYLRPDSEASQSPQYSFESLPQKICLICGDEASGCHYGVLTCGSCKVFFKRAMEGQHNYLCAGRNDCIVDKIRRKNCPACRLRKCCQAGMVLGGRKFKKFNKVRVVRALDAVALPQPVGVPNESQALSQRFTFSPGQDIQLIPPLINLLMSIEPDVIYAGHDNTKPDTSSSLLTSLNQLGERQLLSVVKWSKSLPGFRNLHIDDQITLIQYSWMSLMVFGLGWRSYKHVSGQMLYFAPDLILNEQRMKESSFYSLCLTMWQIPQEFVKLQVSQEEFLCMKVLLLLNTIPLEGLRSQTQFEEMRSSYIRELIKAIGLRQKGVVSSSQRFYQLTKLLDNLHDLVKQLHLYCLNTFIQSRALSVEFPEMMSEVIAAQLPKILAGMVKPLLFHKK
# Estrogen receptor (Homo sapiens), sequence (P03372 whole entry, looked up): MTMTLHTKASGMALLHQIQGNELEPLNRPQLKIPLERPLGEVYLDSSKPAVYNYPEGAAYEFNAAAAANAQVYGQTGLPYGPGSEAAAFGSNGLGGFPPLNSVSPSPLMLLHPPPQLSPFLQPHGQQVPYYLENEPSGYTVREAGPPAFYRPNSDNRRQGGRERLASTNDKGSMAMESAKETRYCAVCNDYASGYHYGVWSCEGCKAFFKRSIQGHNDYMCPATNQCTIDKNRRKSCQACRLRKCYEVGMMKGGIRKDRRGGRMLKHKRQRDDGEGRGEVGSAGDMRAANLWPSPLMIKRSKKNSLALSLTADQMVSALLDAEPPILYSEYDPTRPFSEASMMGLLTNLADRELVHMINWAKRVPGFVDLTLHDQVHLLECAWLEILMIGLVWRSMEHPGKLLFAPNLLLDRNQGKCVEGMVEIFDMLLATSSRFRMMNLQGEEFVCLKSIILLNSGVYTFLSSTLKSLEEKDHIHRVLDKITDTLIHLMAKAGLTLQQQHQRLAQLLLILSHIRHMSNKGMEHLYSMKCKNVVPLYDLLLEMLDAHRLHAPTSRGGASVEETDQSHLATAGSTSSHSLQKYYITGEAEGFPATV
smiles,measurement,setting,value
CCCn1cc[n+](C)c1C,Potency,[1],inactive
same,Potency,[2],inactive
same,outcome,[3],inactive
same,Potency,[4],inactive
same,Potency,[5],inactive
NC(N)=NCCN1CCCCCCC1,"activity change, negative = cytotoxicity",[1],-1.24% [at 0.35 µM]
same,"activity change, negative = cytotoxicity",[2],2.58% [at 0.349 µM]
same,"activity change, negative = cytotoxicity",[3],9.29% [at 0.349 µM]
same,cAMP activity change,[6],3.9% [at 0.349 µM]
same,"activity change, negative = inhibition",[7],-0.745% [at 0.349 µM]
same,"activity change, negative = cytotoxicity",[4],3.85% [at 0.349 µM]
same,activation,[5],-1.69% [at 0.349 µM]
CC[N+](CC)(CC(=O)Nc1c(C)cccc1C)Cc1ccccc1 (tested in a mixture with another compound),Potency,[1],inactive
same,Potency,[2],inactive
same,outcome,[3],inactive
same,outcome,[6],inactive
same,outcome,[7],inactive
same,Potency,[4],inactive
same,Potency,[5],inactive
Cc1c(N)c(=O)n(-c2ccccc2)n1C,Potency,[1],inactive
same,Potency,[2],inactive
same,outcome,[3],inactive
same,outcome,[6],inactive
same,outcome,[7],inactive
same,Potency,[4],inactive
same,Potency,[5],inactive
Cc1ncc(COP(=O)(O)O)c(C=O)c1O,Potency,[1],inactive
same,outcome,[3],inactive
same,outcome,[8],inactive
same,outcome,[6],inactive
same,outcome,[7],inactive
same,Potency,[4],inactive
Nc1ccn([C@@H]2O[C@H](CO)[C@@H](O)C2(F)F)c(=O)n1,Potency,[1],inactive
same,outcome,[3],inactive
same,outcome,[8],inactive
same,outcome,[6],inactive
same,outcome,[7],inactive
same,Potency,[4],inactive
c1ccc(CCc2ccccc2)cc1,Potency,[1],inactive
same,Potency,[2],inactive
same,outcome,[3],inactive
same,outcome,[6],inactive
same,outcome,[7],inactive
same,Potency,[4],inactive
same,Potency,[5],inactive
COc1cc2c(cc1OC)-c1cc3ccc(OC)c(OC)c3c[n+]1CC2,Potency,[1],49 µM (active)
same,Potency,[2],inactive
same,outcome,[3],inactive
same,Potency,[4],61.7 µM (active)
CC[N+](C)(CC)CCOC(=O)C1c2ccccc2Oc2ccccc21,Potency,[1],inactive
same,Potency,[2],inactive
same,outcome,[3],inactive
same,outcome,[6],inactive
same,outcome,[7],inactive
same,Potency,[4],inactive
same,Potency,[5],inactive
CC(C)=CCC/C(C)=C/C#N,Potency,[1],inactive
same,outcome,[3],inactive
same,outcome,[8],inactive
same,outcome,[6],inactive
same,outcome,[7],inactive
same,Potency,[4],inactive
same,Potency,[5],inactive
C[N+]12CCC(CC1)C(OC(=O)C(O)(c1ccccc1)c1ccccc1)C2 (centres undefined),Potency,[2],inactive
same,outcome,[3],inactive
same,outcome,[6],inactive
same,outcome,[7],inactive
same,Potency,[4],inactive
same,Potency,[5],inactive
Clc1cc(Cl)c(Cl)nc1Cl,Potency,[1],inactive
same,Potency,[2],inactive
same,outcome,[3],inactive
same,outcome,[6],inactive
same,outcome,[7],inactive
same,Potency,[4],inactive
same,Potency,[5],inactive
CC(C)(C#N)Nc1nc(Cl)nc(NC2CC2)n1,Potency,[1],inactive
same,outcome,[3],inactive
same,outcome,[6],inactive
same,outcome,[7],inactive
same,Potency,[4],inactive
same,Potency,[5],inactive
CCCc1nn(C)c2c(=O)[nH]c(-c3cc(S(=O)(=O)N4CCN(C)CC4)ccc3OCC)nc12,Potency,[1],inactive
same,outcome,[3],inactive
same,outcome,[6],inactive
same,outcome,[7],inactive
same,Potency,[4],inactive
same,Potency,[5],13.3 µM (active)
NCCCC[C@H](N[C@@H](CCc1ccccc1)C(=O)O)C(=O)N1CCC[C@H]1C(=O)O,Potency,[1],inactive
same,Potency,[2],inactive
same,outcome,[3],inactive
same,Potency,[4],inactive
same,Potency,[5],inactive
COc1ccccc1OCC1CNC(=O)O1 (centres undefined),Potency,[1],inactive
same,Potency,[2],inactive
same,outcome,[3],inactive
same,outcome,[6],inactive
same,outcome,[7],inactive
same,Potency,[4],inactive
same,Potency,[5],inactive
C[N+]1(CC2COC(c3ccccc3)(c3ccccc3)O2)CCCCC1 (centres undefined),"activity change, negative = cytotoxicity",[1],4% [at 19 µM]
same,"activity change, negative = cytotoxicity",[2],12% [at 19 µM]
same,"activity change, negative = cytotoxicity",[3],0.56% [at 19 µM]
same,"activity change, negative = cytotoxicity",[4],7.11% [at 19 µM]
